The source of these data is ChEMBL document CHEMBL3988442, “University of Dundee, Small-Polar-MMV Screening Library” (2021).

The subject of the test is Plasmodium falciparum. The test is described as follows: Plasmodium falciparum sporozoite viability assay. Format: functional, organism-based. Further details: scale not given: in the data most compounds retested in dose-response had high values.

Where “and” joins values, the source holds several entries; their conditions need not be identical. Equal values may be shown once. Screen size: about 34,000 compounds; about 290 (0.85%) showed an effect of 50% or more. The list comes from a sample in which strong results are over-represented; it also holds similar structures and randomly drawn compounds.

As to `Cc1ncsc1C(=O)NCc1ccnc(OCC(F)(F)F)c1`, the “Percent Effect” value turned out to be 6.389%.
Same read-out and setting: the same measure for `COc1ccc(S(=O)(=O)NC(=O)COC2CCCCC2)cc1C`: -5.465%.
In the case of `CC(NC(=O)NCCCn1cncn1)c1ccc2c(c1)CC(=O)N2` (stereo unspecified), the “Percent Effect” value was 3.485%.
Turning to `CC(=O)NC1CCCN(C(=O)Nc2nnc(C(C)C)s2)C1` (stereo unspecified), the “Percent Effect” value (10 mM as filed; unlikely as a test dose) was 68.35% and 80.73%.
On to `Cc1ccc(Sc2ccc(N3CCC(C(=O)O)CC3)nn2)cc1`, for which the “Percent Effect” value (10 mM as filed; unlikely as a test dose) was 64.84% and 62.96%.
Regarding `CC(C)(C(=O)N[C@@H]1CCC[C@@H](O)[C@@H]1O)c1cccc(F)c1`, the “Percent Effect” value is recorded as 7.186%.
`Cc1cccc(CN2CCn3c(COc4ncccn4)nnc3C2)n1`: the “Percent Effect” value came to -3.893%.
Consider `O=c1cc(N2CCOCC2)cnn1CCc1ccc(F)cc1`, for which, under “10 mM as filed; unlikely as a test dose”, the “Percent Effect” value was -2.466% and -5.477%.
With `O=C(c1cn(-c2ccccc2Cl)nn1)N1CCSCC1`, the “Percent Effect” value (10 mM as filed; unlikely as a test dose) is -17.97% and -41.49%.
Consider `CN1CCN(Cc2ccc(-c3ccc(-c4ccn[nH]4)cc3)nc2)CC1`, for which the “Percent Effect” value (10 mM as filed; unlikely as a test dose) was 56.12% and 32.6%.
Turning to `Cc1nccc(C(=O)N2CCCC(c3cc(C(F)(F)F)[nH]n3)C2)n1` (stereo unspecified), the “Percent Effect” value was 8.419%.
Regarding `Cc1cccc(Nc2cc(C3CCCN(CC(N)=O)C3)ccn2)n1.O=CO.O=CO` (stereo unspecified), the “Percent Effect” value (10 mM as filed; unlikely as a test dose) is 98.38% and 92.39% and 79.92%.
Take `Cc1noc(C)c1CC(=O)N[C@@H]1CC[C@@H](Oc2ccccc2)[C@@H]1O`: the “Percent Effect” value is listed as 3.978%.
The same measure, in the same setting: the same measure for `CNC(=O)CC1CC2(CCN(S(C)(=O)=O)CC2)c2ccccc21` (stereo unspecified): -20.92%.
Still for that read-out and setting: the same measure for `Cc1nc(N2CCN(C(=O)c3ccccc3)CC2)c2cnn(C)c2n1`: -8.371%; for `CS(=O)(=O)NC1CCN(C(=O)NCCc2ccccn2)CC1`: -4.021%.
`OCC(CO)N1CCCC(Cc2cnc(Nc3ccccn3)cn2)C1` (stereo unspecified): the “Percent Effect” value is 3.086%.
On to `O=C(O)C(F)(F)F.O=c1ccc2c(n1CC1CC1)CCC(NCc1cccs1)C2` (stereo unspecified), for which the “Percent Effect” value is recorded as 4.557%.
With `COC(=O)CSCc1noc(-c2ccc(C)cc2)n1`, the “Percent Effect” value (10 mM as filed; unlikely as a test dose) was 97.51% and 95.63%.
`CC(Cc1ccsc1)NC(=O)c1cc(N2CCNC2=O)ccc1F` (stereo unspecified): the “Percent Effect” value (10 mM as filed; unlikely as a test dose) was 74.24% and 61.84%.
Regarding `CN[C@@H]1CCC[C@@H](Oc2ccccc2Oc2ccc(C)cc2)[C@@H]1O`, the “Percent Effect” value turned out to be 14.14%.
For `C[C@H](NS(C)(=O)=O)C(=O)NCc1cc(-c2ccco2)n(CC(F)(F)F)n1`, the “Percent Effect” value was 3.472%.
In the case of `Cl.Cn1cc([C@@H]2CN(S(=O)(=O)c3cccs3)C[C@H]2N)c2ccncc21`, the “Percent Effect” value came to -0.5895%.
Regarding `O=C(CN1CCCS1(=O)=O)Nc1ccc(OC2CCCC2)cc1`, the “Percent Effect” value is on record as -4.929%.
`CCc1nccn1CC1CCCN1S(=O)(=O)Cc1ccccc1` (stereo unspecified): the “Percent Effect” value is on record as 3.419%.
On to `CN(Cc1ccoc1)c1ccc(-c2nccn2C)nn1`, for which the “Percent Effect” value (10 mM as filed; unlikely as a test dose) was -6.958% and -8.789%.
